Source: PubChem BioAssay (NCI)
The panel holds about 79,000 compounds, 15% with a hit somewhere; the sample as a whole holds those more often. Calls of active or inactive are those of the source. No stated cut-off is given here; in the data, active means growth inhibition above about 70%; inactive means the rest.

Experiments:
[1] = NCI Yeast Anticancer Drug Screen. Data for the wt1 strain (AID 149);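 further: 0% = growth of vehicle-treated wt1 cultures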; conditions: S. cerevisiae wt1 strain (SPY 50644) growth inhibition, active compounds read high
Procedure, shortened: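 Vehicle-normalised growth inhibition; strain wt1; compound exposure.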

[2] = NCI Yeast Anticancer Drug Screen. Data for the rad50EPP+ strain (AID 151);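 further: 0% = growth of vehicle-treated control cultures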; conditions: S. cerevisiae rad50 mutant strain, active compounds read high
Procedure, shortened: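 Vehicle-normalised growth inhibition; rad50EPP+ yeast strain, altered in DNA damage repair, compound-treated.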

[3] = NCI Yeast Anticancer Drug Screen. Data for the rad50 strain (AID 155);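 further: 0% = growth of vehicle-only cultures of the same strain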; conditions: S. cerevisiae rad50 strain growth inhibition, active compounds read high
Procedure, shortened: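 A DNA repair-deficient yeast mutant serves as the test organism; compound-induced growth inhibition is calculated against vehicle-treated cells.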

[4] = NCI Yeast Anticancer Drug Screen. Data for the mec2-1 strain (AID 157); conditions: S. cerevisiae mec2-1 strain, active compounds read high
Procedure, shortened: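 Mutant yeast (mec2-1) grown with compound; growth inhibition relative to vehicle control reported.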

[5] = NCI Yeast Anticancer Drug Screen. Data for the rad14 strain (AID 159);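 further: 0% = growth of vehicle-treated control cultures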; conditions: S. cerevisiae rad14 strain growth inhibition, active compounds read high
Procedure, shortened: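 Vehicle-treated cultures served as the baseline for growth inhibition of a DNA repair-mutant yeast strain exposed to each compound.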

[6] = NCI Yeast Anticancer Drug Screen. Data for the sgs1 mgt1 strain (AID 161);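 further: 0% = growth of cultures given vehicle only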; conditions: S. cerevisiae sgs1 mgt1 strain, active compounds read high
Procedure, shortened: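 This yeast growth screen uses a strain with defined DNA-repair lesions; compound-treated growth is compared with vehicle-treated growth.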

[7] = NCI Yeast Anticancer Drug Screen. Data for the CLN2oe strain (AID 163);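 further: 0% = growth of vehicle-only control cultures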; conditions: S. cerevisiae CLN2oe strain, active compounds read high
Procedure, shortened: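 Compounds are applied to yeast harbouring a defined cell-cycle control change; reduced growth compared with vehicle-treated controls gives the value.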

[8] = NCI Yeast Anticancer Drug Screen. Data for the cln2 rad14 strain (AID 165);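 further: 0% = growth equal to vehicle treated cultures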; conditions: S. cerevisiae cln2 rad14 strain, active compounds read high
Procedure, shortened: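 Readout is yeast growth inhibition versus vehicle-treated controls, using a strain with cln2 and rad14 alterations exposed to compound.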

[9] = NCI Yeast Anticancer Drug Screen. Data for the bub3 strain (AID 167); conditions: S. cerevisiae bub3 mutant strain, active compounds read high
Procedure, shortened: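 Inhibition values come from growth of compound-treated mutant yeast normalised to vehicle-treated controls.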

[10] = NCI Yeast Anticancer Drug Screen. Data for the wt2 strain (AID 169);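 further: 0% = growth of vehicle-treated yeast cultures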; conditions: S. cerevisiae wt2 strain growth inhibition, active compounds read high
Procedure, shortened: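 Against vehicle-treated controls, the growth of yeast exposed to each compound was compared, and the inhibition was recorded.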

[11] = NCI Yeast Anticancer Drug Screen. Data for the mlh1 strain (AID 171);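 further: 0% = growth of vehicle-treated control cultures of the same strain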; conditions: S. cerevisiae mlh1 strain growth inhibition, active compounds read high
Procedure, shortened: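 Measured: yeast growth. Reference: vehicle-treated controls. Organism: strain with a defined alteration affecting DNA damage repair or cell cycle control, treated with compound.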

[12] = NCI Yeast Anticancer Drug Screen. Data for the sgs1 strain (AID 173);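 further: 0% = growth of vehicle-only control cultures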; conditions: S. cerevisiae sgs1 mutant, active compounds read high
Procedure, shortened: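 Each compound was added to cultures of the altered yeast strain. Growth was recorded, and inhibition was derived by comparison with vehicle controls.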

[13] = NCI Yeast Anticancer Drug Screen. Data for the mlh1 rad18 strain (AID 175); conditions: S. cerevisiae mlh1 rad18 strain growth inhibition, active compounds read high
Procedure, shortened: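 Genetically defined yeast (DNA repair-deficient) exposed to compounds; growth inhibition determined relative to vehicle.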

[14] = NCI Yeast Anticancer Drug Screen. Data for the rad18 strain (AID 177); conditions: S. cerevisiae rad18 mutant growth inhibition, active compounds read high
Procedure, shortened: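 Vehicle-treated cultures served as the baseline for scoring compound-induced growth inhibition in DNA-repair-mutant yeast.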

[15] = at 5.0 µM (retest, dose inferred, filed as 0.5)
[16] = at 50.0 µM (retest, dose inferred, filed as 5.0)

Measured: growth inhibition

Cc1cc(NC(=S)SCc2ccc(Cl)cc2)ccc1Cl
inactive: [1]; at 1.2 µM 11% | [1]; at 3.7 µM 24% | [1]; at 11.0 µM 63% | [2]; at 1.2 µM 3% | [2]; at 3.7 µM 29% | [3]; at 1.2 µM 12% | [3]; at 3.7 µM 10% | [3]; [15] 24% | [3]; at 11.0 µM 44% | [4]; at 1.2 µM -3% | [4]; at 3.7 µM 6% | [4]; [15] 0% | [4]; at 11.0 µM 29% | [5]; at 1.2 µM -4% | [5]; at 3.7 µM 22% | [5]; at 11.0 µM 46% | [6]; [15] 43% | [7]; at 1.2 µM -3% | [7]; at 3.7 µM 15% | [7]; at 11.0 µM 44% | [8]; [15] 29% | [9]; at 1.2 µM -4% | [9]; at 3.7 µM -8% | [9]; [15] 48% | [9]; at 11.0 µM 49% | [10]; at 1.2 µM -5% | [10]; at 3.7 µM 20% | [10]; at 11.0 µM 56% | [11]; at 1.2 µM -17% | [11]; at 3.7 µM -8% | [11]; at 11.0 µM 27% | [12]; at 1.2 µM -9% | [12]; at 3.7 µM -22% | [12]; at 11.0 µM 38% | [13]; [15] 11% | [14]; at 1.2 µM 13% | [14]; at 3.7 µM 35% | [14]; at 11.0 µM 69%
active: [1]; at 33.0 µM 98% | [1]; at 100.0 µM 98% | [2]; at 11.0 µM 92% | [2]; at 33.0 µM 99% | [2]; at 100.0 µM 99% | [3]; at 33.0 µM 97% | [3]; [16] 96% | [3]; at 50.0 µM 90.5% | [3]; at 100.0 µM 95% | [4]; at 33.0 µM 98% | [4]; [16] 97% | [4]; at 50.0 µM 92.5% | [4]; at 100.0 µM 98% | [5]; at 33.0 µM 99% | [5]; at 100.0 µM 98% | [6]; [16] 98% | [6]; at 50.0 µM 91.8% | [7]; at 33.0 µM 98% | [7]; at 100.0 µM 98% | [8]; [16] 95% | [8]; at 50.0 µM 90.5% | [9]; at 33.0 µM 99% | [9]; [16] 98% | [9]; at 50.0 µM 91.6% | [9]; at 100.0 µM 98% | [10]; at 33.0 µM 98% | [10]; at 100.0 µM 99% | [11]; at 33.0 µM 98% | [11]; at 100.0 µM 98% | [12]; at 33.0 µM 98% | [12]; at 100.0 µM 98% | [13]; [16] 96% | [13]; at 50.0 µM 90.6% | [14]; at 33.0 µM 98% | [14]; at 100.0 µM 96%
